From PubChem BioAssay AID651871 (Sanford-Burnham Center for Chemical Genomics, 2012)
Where “and” joins values, the source holds several entries; their conditions need not be identical. Equal values may be shown once.

The compounds below were run on H9c2 (assay: cardiomyocyte survival under oxidative or metabolic stress – cell-based, panel, H9c2 and HL-1, ATP luminescence, set 2, SAR follow-up (AID 651871;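 also: cells exposed to stressor for 2 h before ATP readout; reference of the scale not given here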)). Settings: H9c2/HL-1 cardiomyocytes, 2-deoxyglucose stress, with 2-deoxyglucose; run 3, at 79 µM (top of the series).
`CCOC(=O)c1cccc(NC(=O)CNC(=O)c2cc(-c3cc(OC)c(OC)c(OC)c3)nc3ccccc23)c1` showed an activity (protection/inhibition) of 92.4%. With `COc1ccc2c(c1OC)C(=O)N1c3ccccc3C(=O)N(Cc3cccc(Cl)c3Cl)C21` (stereo not drawn) the activity (protection/inhibition) was 71.2% and 81.8% and -10.3%. Work on `COc1ccc2nc(-c3cc(OC)c(OC)c(OC)c3)cc(C(=O)NCC(=O)Nc3ccc(C(C)=O)cc3)c2c1` yielded an activity (protection/inhibition) of 75.4%.
